The record followed here is PubChem BioAssay (Tox21).

The nature of test [1]: qHTS assay for small molecules that induce genotoxicity in human embryonic kidney cells expressing luciferase-tagged ATAD5 (AID 651632). Further: nearly all actives have a fitted effect of over 15% in size. Further: potency means the concentration at half of the fitted maximal effect. An outline of the steps:
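HEK293T cells carrying a luciferase reporter tagged to ATAD5 were exposed to compound or DMSO vehicle for 16 hr at 37C, 5% CO2. Amplite was added, and after 30 min at room temperature luciferase activity was read as a marker of ATAD5 induction.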
In general terms: Quantitative high-throughput screening tests each substance at several concentrations.

A short description of test [2]: qHTS assay for small molecule agonists of the p53 signaling pathway - cell viability (AID 651633; calls by dose curve; further: nearly all actives have a fitted effect of over 30% in size; further: potency means the concentration at half of the fitted maximal effect). An outline of the steps:
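Viability counter-read: CellTiter-Glo luminescence (30 min, room temperature) in the same p53RE-bla plates. These plates had been exposed to compounds for 16 h at 37 C.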

Test [3] can be described thus: qHTS assay for small molecules that induce genotoxicity in human embryonic kidney cells expressing luciferase-tagged ATAD5 - cell viability (AID 651634; calls by dose curve; further: nearly all actives have a fitted effect of over 25% in size; further: potency means the concentration at half of the fitted maximal effect). The essentials: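 HEK293T cells expressing luciferase-tagged ATAD5 were exposed to compound or DMSO for 15.5 hr at 37C, 5% CO2. Viability was then read as live-cell protease activity by CellTiter-Fluor fluorescence after 30 min at 37C.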

Test [4] in a line: qHTS assay for small molecule disruptors of the mitochondrial membrane potential - cell viability (AID 720634; calls by dose curve; further: nearly all actives have a fitted effect of over 20% in size; further: potency means the concentration at half of the fitted maximal effect). An outline of the steps: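 HepG2 cells seeded overnight at 37 C, then exposed to compound or DMSO for 1 hr at 37 C, 5% CO2. m-MPI dye added, then CellTiter-Glo for 30 min at room temperature; viability read as ATP luminescence.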
Test [5] in a line: qHTS assay for small molecule disruptors of the mitochondrial membrane potential (AID 720635). Further: potency means the concentration at half of the fitted maximal effect. An outline of the steps: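 Mitochondrial membrane potential tracked with Mito-MPS dye, red aggregates (ex 540/em 590 nm) against green monomers (ex 490/em 535 nm). Compound treatment 1 hr at 37C, dye 30 min in HepG2.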
Test [6] can be described thus: qHTS assay to test for compound auto fluorescence at 590 nm (red) in HepG2 cells (AID 720674). An outline of the steps:
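Red autofluorescence (Ex/Em 540/590 nm, Rose Bengal sodium equivalents) was measured in HepG2 cells, 2,000 per well in MEM plus 10% FBS, plated overnight at 37 C. Readings were taken 1 hr after adding 23 nL compound or DMSO, at 37 C and 5% CO2.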

A short description of test [7]: qHTS assay to test for compound auto fluorescence at 535 nm (green) in HepG2 cells (AID 720675).
Test [8] can be described thus: qHTS assay to test for compound auto fluorescence at 460 nm (blue) in HEK293 cells (AID 720678). The essentials: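 Blue read-out at excitation 405 nm and emission 460 nm follows overnight compound exposure of HEK293 cells at 37C in 5% CO2. Activity is given as auto fluorescence equivalency to triamterene.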
A short description of test [9]: qHTS assay to test for compound auto fluorescence at 535 nm (green) in HEK293 cells (AID 720680).
Test [10] can be described thus: qHTS assay to test for compound auto fluorescence at 460 nm (blue) in HEK293 cell free culture (AID 720681). An outline of the steps: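 Blue fluorescence (Ex 405/Em 460 nm, triamterene-equivalent) was read immediately after pin transfer of compound or DMSO into medium (DMEM, 10% FBS) without cells.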
Test [11] is described as follows: qHTS assay to test for compound auto fluorescence at 535 nm (green) in HEK293 cell free culture (AID 720682). An outline of the steps:
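Intrinsic compound fluorescence is measured in culture medium containing 10% FBS, with excitation at 485 nm and detection at 535 nm, referenced to fluorescein.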

Test [12] in a line: qHTS assay to test for compound auto fluorescence at 590 nm (red) in HEK293 cell free culture (AID 720683). The essentials: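 Red-channel autofluorescence of compounds in culture medium (DMEM, 10% FBS), no cells, measured at 540/590 nm. Rose Bengal sodium is the reference fluorophore for equivalence.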
A short description of test [13]: qHTS assay to test for compound auto fluorescence at 590 nm (red) in HepG2 cell free culture (AID 720684). An outline of the steps: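 Plate contents were MEM with 10% FBS plus test compound or DMSO, no cells. Fluorescence was recorded with 540 nm excitation and 590 nm emission.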
Test [14] is described as follows: qHTS assay to test for compound auto fluorescence at 460 nm (blue) in HepG2 cell free culture (AID 720685). An outline of the steps:
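Compound (23 nL) or DMSO pinned into cell-free MEM with 10% FBS; blue fluorescence read at 405/460 nm excitation/emission, expressed as auto-fluorescence equivalency to triamterene.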

Test [15] is described as follows: qHTS assay to test for compound auto fluorescence at 535 nm (green) in HepG2 cell free culture (AID 720686).
Test [16] in a line: qHTS assay to test for compound auto fluorescence at 460 nm (blue) in HepG2 cells (AID 720687). The essentials: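 Blue-channel autofluorescence (Ex/Em 405/460 nm, triamterene-equivalent) was measured after 1 hr compound exposure at 37 C, 5% CO2. Cells were HepG2, plated overnight at 37 C in MEM plus 10% FBS.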
The nature of test [17]: qHTS assay to test for compound auto fluorescence at 590 nm (red) in HEK293 cells (AID 720679). The essentials:
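Red channel, Ex/Em 540/590nm; signal expressed as equivalency to Rose Bengal sodium. HEK293, 2,000 cells/well, 10% dialyzed FBS; 23 nL compound pinned after 4-5 hr attachment; overnight 37C/5% CO2 before reading.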

Test [18] deals with Glucocorticoid receptor (Homo sapiens) (UniProt P04150). Description: qHTS assay to identify small molecule antagonists of the glucocorticoid receptor (GR) signaling pathway (AID 720692; active means well fitted inhibition curve with a large enough effect in the signal ratio in the repeat runs, not every such curve was filed as active; the % refers to the signal ratio; further: potency means the concentration at half of the fitted maximal effect). The essentials:
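GR-bla HeLa cells (beta-lactamase reporter under glucocorticoid response element) were pre-plated 4 h at 37 C, treated with compounds plus 5 nM dexamethasone (final) for 18 h, then read by LiveBLAzer B/G FRET fluorescence after 2 h.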

Test [19] has the same target. Nature of the test: qHTS assay to identify small molecule agonists of the glucocorticoid receptor (GR) signaling pathway (AID 720691; active means well fitted activation curve with a large enough effect in the signal ratio in the repeat runs, not every such curve was filed as active; the % refers to the signal ratio). As to conditions: GR-bla HeLa, beta-lactamase reporter ratio, 18 h; activation: at 62.4 µM (top of the series). The essentials:
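GR-bla HeLa cells (beta-lactamase reporter under glucocorticoid response element) were plated 4 h at 37 C/5% CO2, given compounds in DMSO, and incubated 18 h at 37 C. LiveBLAzer B/G FRET substrate was added for 2 h at room temperature, then fluorescence intensity read.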

Inconclusive results are not listed. Calls of active or inactive are those of the source. Unless noted, the call rests on the fitted dose curve; in most records, active means well fitted curve in the direction sought with a large enough effect in the repeat runs; inconclusive means weak or mixed curves; inactive means no such curve, though single readings can be large; an effect the other way counts as inactive or inconclusive.

Chain of Glucocorticoid receptor (Homo sapiens) (P04150 whole entry, looked up): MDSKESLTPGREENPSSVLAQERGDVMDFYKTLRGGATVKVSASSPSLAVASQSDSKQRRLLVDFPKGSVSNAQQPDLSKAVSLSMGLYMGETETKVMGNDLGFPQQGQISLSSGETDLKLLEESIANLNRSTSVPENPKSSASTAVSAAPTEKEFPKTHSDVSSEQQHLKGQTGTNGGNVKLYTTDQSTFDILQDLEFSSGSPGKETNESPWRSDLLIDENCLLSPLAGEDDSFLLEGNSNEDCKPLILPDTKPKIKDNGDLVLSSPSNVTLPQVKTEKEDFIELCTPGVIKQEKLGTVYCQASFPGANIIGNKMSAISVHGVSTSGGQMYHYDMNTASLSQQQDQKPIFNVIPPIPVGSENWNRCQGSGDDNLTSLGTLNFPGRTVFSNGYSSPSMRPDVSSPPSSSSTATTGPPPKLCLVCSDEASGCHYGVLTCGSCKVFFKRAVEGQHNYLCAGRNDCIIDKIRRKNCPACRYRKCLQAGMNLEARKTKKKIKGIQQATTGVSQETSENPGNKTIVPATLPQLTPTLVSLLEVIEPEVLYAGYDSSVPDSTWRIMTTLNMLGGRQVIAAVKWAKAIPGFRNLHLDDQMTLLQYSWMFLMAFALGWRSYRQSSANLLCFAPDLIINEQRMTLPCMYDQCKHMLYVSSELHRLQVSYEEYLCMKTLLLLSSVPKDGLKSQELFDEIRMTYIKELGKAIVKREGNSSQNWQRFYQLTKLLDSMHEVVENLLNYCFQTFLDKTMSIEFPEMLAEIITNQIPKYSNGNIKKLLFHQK

On to `CC(=O)[O][Sn]([c]1ccccc1)([c]1ccccc1)[c]1ccccc1`, for which the Potency entry in test [1], in test [7], in test [8], in test [10], in test [14] and in test [15] was “inactive” throughout. The Potency entry in test [16] was “inactive”. The Potency in test [2] was 3.44 µM (active); in test [3], 0.122 µM (active); in test [4], 15.4 µM (active); in [5], 0.077 µM (active). Moreover, the compound was classed as inactive in test [6], in test [9], in [11], in [12] and in test [13].
As to `Nc1ccc(N=Nc2ccccc2)cc1`, the Potency is 13.7 µM (active) in [1], 41.6 µM (active) in test [3] and 54.9 µM (active) in test [18]. Also, the Potency entry in test [2], in [7], in test [8], in test [10], in test [14] and in [15] was “inactive” each time. Besides, in [16], the Potency result is “inactive”. Further, the compound was called inactive in [6], in test [17], in [9], in [11], in [12] and in test [13].
Consider `O=S(=O)(NS(=O)(=O)C(F)(F)F)C(F)(F)F`, for which the Potency entry in [1], in test [2], in [3], in test [4], in test [7] and in [10] was “inactive” each time. Moreover, the Potency entry in [14], in test [15] and in [16] was “inactive” throughout. The compound was classed as inactive in test [17], in test [9], in [11] and in test [12].
For the compound `S=C=Nc1ccccc1`, the Potency entry in test [1], in test [2], in [3], in test [7], in [8] and in test [10] was “inactive” throughout. In addition, the Potency result in test [14], in test [15], in test [16], in test [19] and in [18] was “inactive” in each case. Moreover, the Potency in test [5] was 28.2 µM (active). For the same compound, the compound was called inactive in [6], in test [17], in test [9], in test [11], in [12] and in test [13].
Take `CCC[CH2][Sn]([CH2]CCC)([CH2]CCC)[CH2]CCC`: the Potency entry in test [1], in [7], in [8], in [10], in test [14] and in test [15] was “inactive” each time. Moreover, the Potency entry in [16] was “inactive”. Further, the Potency in test [2] is 43.3 µM (active); in test [3], 19.3 µM (active); in test [5] it was 4.86 µM (active). Moreover, the outcome in test [6], in [17], in test [9], in test [11] and in [12] was inactive.
In the case of `COC(=O)c1cc(Oc2ccc(Cl)cc2Cl)ccc1[N+](=O)[O-]`, the Potency result in test [1], in [2], in test [3], in test [7], in test [8] and in test [10] was “inactive” throughout. Besides, the Potency entry in [14], in test [15], in test [16], in test [19] and in [18] was “inactive” in each case. Further, the compound was classed as inactive in [6], in test [17], in [9], in test [11], in [12] and in [13].
With `Cc1c([N+](=O)[O-])cc2c(c1[N+](=O)[O-])C(C)(C)CC2(C)C`, the Potency result in [1], in test [2], in test [3], in [7], in test [8] and in [10] was “inactive” throughout. Besides, the Potency entry in test [14], in [15], in [16] and in test [18] was “inactive” each time. For the same compound, the Potency in test [5] is 30.6 µM (active). Moreover, the result in test [6], in test [17], in test [9], in [12] and in test [13] was inactive.
Consider `CCCCCCCc1ccc(O)cc1`, for which the Potency entry in test [1], in test [2], in test [3], in test [7], in test [8] and in test [10] was “inactive” each time. In addition, the Potency result in test [14], in test [15], in [16] and in [19] was “inactive” throughout. The Potency in test [5] was 7.7 µM (active). In addition, the compound was classed as inactive in test [6], in [17], in test [9], in test [11] and in [12].
On to `COP(=O)(OC)Oc1ccc([N+](=O)[O-])cc1`, for which the Potency result in test [1], in test [2], in [3], in test [5], in [7] and in test [8] was “inactive” throughout. The Potency entry in [10], in test [14], in [15] and in [16] was “inactive” in each case. Besides, the call in [6], in [9], in test [11], in [12] and in test [13] was inactive.
